# CRFR2-BP antag = antagonists of CRF-binding protein/CRF-R2 receptor complex; inhibition, % at 11.8 µM; actives 0.59% (n = 350,000); AID 588475; HEK293 CRF-R2/CRF-BP, CRF-induced calcium fluorescence;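 active = inhibition of the ligand-induced calcium signal above about 50% at the single tested concentration, limit read from the data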
# ABCB6 inh 2 = inhibitors of human ABC transporter ABCB6; K562-ABCB6 porphyrin accumulation, flow cytometry, 1 h; stronger effect = lower value; fluorescence ratio to DMSO, % at 10 µM; actives 0.19% (n = 360,000);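 active = fluorescence ratio to DMSO below 75%, the collection mean minus 3 SD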;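 note: signal is porphyrin accumulated inside mitochondria; lower ratio means ABCB6 inhibition with less porphyrin fluorescence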
# MEKK2wt PB1 HTS = raises or lowers MEK5 binding to wildtype human MEKK2 PB1 domain; binding response (% of control), % at 10 µM; Q9Y2U5; AID 1531; actives 1.1% (n = 290,000); bead flow cytometry, Alexa488-MEK5 binding to MEKK2 WT; actives lie on both sides; in the data active = binding response below about 67% or above about 130%
# CRFR2-BP ag = agonists of human CRF-binding protein/CRF-R2 receptor complex; HEK293 CRF-R2/CRF-BP, calcium dye fluorescence (FLIPR); percent of saturating CRF peptide response; activation, % at 13.2 µM; actives 0.46% (n = 350,000); AID 588473;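 active = activation of at least 50%, plus an integration ratio under a set limit after plate pattern correction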
# MEKK3 PB1 HTS = raises or lowers MEK5 binding to the human MEKK3 PB1 domain. binding response (% of control), % at 10 µM. bead-based flow cytometry, Alexa488-MEK5 binding to MEKK3; actives lie on both sides; 0 = blocked by unlabeled MEK5, 100 = vehicle. actives 1.4% (n = 290,000);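 active = binding response more than 3 SD above or below the average of its plate-row segment, actives on both sides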;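 note: Alexa488 bead fluorescence after subtracting the streptavidin-only scavenger bead signal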
# Target sequence (Q99759 whole entry, looked up, the tested form may be a part): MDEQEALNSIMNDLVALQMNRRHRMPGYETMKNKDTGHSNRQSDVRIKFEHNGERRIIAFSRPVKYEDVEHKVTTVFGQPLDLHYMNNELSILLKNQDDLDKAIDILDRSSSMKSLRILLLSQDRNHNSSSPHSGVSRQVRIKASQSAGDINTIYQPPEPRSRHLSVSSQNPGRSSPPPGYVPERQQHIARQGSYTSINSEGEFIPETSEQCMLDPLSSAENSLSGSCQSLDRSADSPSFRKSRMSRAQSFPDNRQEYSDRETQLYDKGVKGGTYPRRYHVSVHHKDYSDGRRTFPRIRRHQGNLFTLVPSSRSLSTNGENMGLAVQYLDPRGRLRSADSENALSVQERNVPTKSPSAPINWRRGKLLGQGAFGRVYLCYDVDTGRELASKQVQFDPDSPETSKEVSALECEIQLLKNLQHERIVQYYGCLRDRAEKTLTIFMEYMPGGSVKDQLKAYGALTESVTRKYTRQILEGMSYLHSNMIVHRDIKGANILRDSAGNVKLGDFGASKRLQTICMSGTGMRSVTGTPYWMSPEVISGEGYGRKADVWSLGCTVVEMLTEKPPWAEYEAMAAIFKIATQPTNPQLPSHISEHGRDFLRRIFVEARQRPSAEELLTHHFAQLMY
# MEKK2 mut-MEK5 = signal of MEK5 binding to mutant human MEKK2 PB1 domain | percent response, % at 10 µM | actives 0.35% (n = 290,000) | bead flow cytometry, Alexa488-MEK5 binding to MEKK2 mutant; in the data active = percent response above about 24%, passing the limit was not always enough
# MEKK2wt confirm = raises or lowers MEK5 binding to wildtype human MEKK2, retest; shares compounds with MEKK3 PB1 HTS; bead flow cytometry, Alexa488-MEK5 binding to MEKK2 WT; actives lie on both sides; binding response (% of control), % at 10 µM; actives 2.4% (n = 5,900); AID 1892; in the data active = binding response below about 16% or above about 210%; inactive = in between
# MEKK2mut-MEK5 = signal of MEK5 binding to mutant human MEKK2, retest; shares compounds with MEKK3 PB1 HTS; bead flow cytometry, Alexa488-MEK5 binding to MEKK2 mutant; percent response, % at 10 µM; actives 2% (n = 5,900); in the data active = percent response mostly above about 71%, no sharp cut-off; inactive = mostly below about 38%;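 note: higher means compound restores mutant binding toward wildtype level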
# MEKK3 confirm = MEKK3-MEK5 PB1 inhibition, single concentration confirmation | bead flow cytometry, Alexa488-MEK5 binding to MEKK3; stronger effect = lower value | binding response (% of control), % at 10 µM | shares compounds with MEKK3 PB1 HTS | actives 1.8% (n = 5,900);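 active = binding response below 72% of control, or above a set upper limit, though filed actives all read lower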
# A number is an active result; n = inactive; x = no result shown; [ ] = remark or other dose. Sampled rows, rich in hits. Any-hit rate of the full collection: about 2.9%.
SMILES,CRFR2-BP antag,ABCB6 inh 2,MEKK2wt PB1 HTS,CRFR2-BP ag,MEKK3 PB1 HTS,MEKK2 mut-MEK5,MEKK2wt confirm,MEKK2mut-MEK5,MEKK3 confirm
COc1ccc(NS(=O)(=O)c2cccc(C(=O)OCC(=O)NC3CC3)c2)cc1,n,n,n,n,n,n,x,x,x
Cc1c(C)c2ccc(OCc3ccc(C(=O)O)o3)c(C)c2oc1=O,n,n,n,n,n,n,x,x,x
CCN(c1ccccc1)S(=O)(=O)c1cc(C(=O)Nc2ccc(Br)cc2)ccc1F,n,n,n,n,n,n,x,x,x
Cc1cc(C(F)(F)F)c2c(N)c(C(=O)NC3CC3)sc2n1,n,n,n,n,n,n,x,x,x
COc1cc(CNC2CCCC2)cc(Cl)c1OCc1ccc(F)cc1,n,n,n,n,n,25.0,n,n,n
COc1ccc(S(=O)(=O)N(C)c2ccc(C(=O)Nc3cccnc3)cc2)cc1OC,n,n,n,n,n,n,x,x,x
Cc1ccc(C(C(=O)NC2CCCCC2)N(C(=O)Cc2c[nH]c3ccccc23)c2ccccc2C)o1 (stereo not drawn),n,n,n,n,128.0,n,n,n,n
CC(C)N=C(NC#N)SCc1ccccc1F,n,n,n,n,n,n,x,x,x
O=C(N/N=C/C1=C(N2CCOCC2)C(=C\c2ccccc2)/CC1)Nc1ccccc1,n,n,n,n,n,n,x,x,x
CCOc1ccc(N(C(C)C(=O)N2CCCC2)S(C)(=O)=O)cc1 (stereo not drawn),n,n,n,n,n,n,x,x,x
COc1cc(C(=O)NC(=S)Nc2ccc([N+](=O)[O-])cc2)cc(OC)c1OC,n,n,n,n,141,n,n,n,n
COC(=O)c1cc(=O)nc2sc3cc(OC)ccc3n12,n,n,n,n,122.0,n,n,n,n
Cc1ccc(NC(=O)CNC(=O)c2ccc(C)o2)cc1,n,n,46.0[inhibitor],n,29.0[inhibitor],n,n,n,n
Cc1cnc(NC(=O)CSc2nc3ccccc3s2)s1,n,n,n,n,n,n,x,x,x
CC(=O)c1oc2ccccc2c1NC(=O)CN1CCCCC1,n,n,3.0[inhibitor],n,4.0[inhibitor],n,n,n,n
O=C(NCc1ccco1)c1ccc(=O)[nH]n1,n,n,n,n,82[inhibitor],n,n,n,n
C#CCOCCOCCOCCNc1nc(N2CCN(C(=O)[C@H]([C@@H](C)CC)n3cc([C@@H](N)Cc4ccc(O)cc4)nn3)CC2)nc(N2CCN(C(=O)[C@H](Cc3cc4ccccc4[nH]3)n3cc([C@@H](N)CC(C)C)nn3)CC2)n1,n,n,x,n,x,x,x,x,x
C/C(=N\NC(=O)c1ccc(Cl)c(S(=O)(=O)Nc2ccccc2Cl)c1)c1ccncc1,n,n,n,n,145.0,n,n,n,n
CCc1nnc(NC(=O)C2CC(=O)N(Cc3ccco3)C2)s1 (stereo not drawn),n,n,n,n,122,n,n,n,n
Cc1cccc(C)c1NC(=O)CS(=O)CC(=O)NC1CCCc2ccccc21 (stereo not drawn),n,n,n,n,132.0,n,n,n,n
CCc1cc2cc(C)ccc2nc1SCC(=O)Nc1cc(C)on1,n,n,n,n,128,n,n,n,n
c1ccc(OCCOc2cccc3cccnc23)cc1,n,n,n,n,152,n,n,n,n
O=C(c1ccc(CNS(=O)(=O)c2ccc(Br)cc2)cc1)N1CCCCCC1,n,n,n,n,n,n,x,x,x
CNS(=O)(=O)c1cccc(C(=O)OCC(=O)/C=C2/N(C)c3ccccc3C2(C)C)c1,n,n,n,n,131.0,n,n,n,n
COc1ccc(Nc2nc(-c3ccccc3)c3ccccc3n2)cc1,n,n,n,n,n,n,x,x,x
SMILES,CRFR2-BP antag,ABCB6 inh 2,MEKK2wt PB1 HTS,CRFR2-BP ag,MEKK3 PB1 HTS,MEKK2 mut-MEK5,MEKK2wt confirm,MEKK2mut-MEK5,MEKK3 confirm
CN(C)CCN1C(=O)c2oc3ccccc3c(=O)c2C1c1ccc(F)cc1 (stereo not drawn),n,n,-1.0[inhibitor],n,2.0[inhibitor],n,n,n,n
COc1ccc(Cl)cc1S(=O)(=O)NCc1nc2nc(C)cc(C)n2n1,n,n,n,n,n,n,x,x,x
CN1CCN(c2ccc(NC(=O)c3sc4ccccc4c3Cl)cc2)CC1,n,n,n,n,n,n,x,x,x
COc1ccc(/C=C/c2nc(S(=O)(=O)c3ccccc3)c(N(C)C)o2)cc1,n,n,n,n,n,n,x,x,x
Cc1cc(NC(=O)CSc2nnc(N)s2)c([N+](=O)[O-])cc1C,n,n,n,n,65[inhibitor],n,n,n,n
Cc1oc2ccc(O)cc2c1C(=O)OC(C)C,n,n,n,n,80.0[inhibitor],n,n,n,n
COC(=O)c1c(NC(=O)c2cccnc2)sc(C(=O)N(C)C)c1C,n,n,n,n,162.0,n,n,n,n
CCCCCc1ccc(OCCC[n+]2ccccc2)c(CCCCC)c1,n,n,145,n,n,n,n,n,n
N=c1n(CCN2CCCCC2)c2ccccc2n1CC(O)c1ccc(Cl)c(Cl)c1 (stereo not drawn),n,n,142.0,n,n,n,n,n,n
Cc1ccc(NC2c3ncccc3C(=O)N2Cc2cccs2)cc1C (stereo not drawn),n,n,n,n,n,n,x,x,x
COc1cc(CCC(=O)Nc2nnc(-c3cccnc3)s2)cc(OC)c1OC,n,n,n,n,n,n,x,x,x
COC(=O)c1ccc2c(=O)n(CCCCCC(=O)N3CCN(c4ccccc4)CC3)c(=O)[nH]c2c1,n,n,n,n,122,n,n,n,n
Cc1cc(F)ccc1S(=O)(=O)N1CCCOC1CNC(=O)C(=O)NCc1ccccn1 (stereo not drawn),n,n,n,n,n,n,x,x,x
CCN1C(=O)[C@H]2[C@@H](c3ccc(C)cc3)N3C(=O)N(c4ccc(OC)cc4)C(=O)[C@@]3(C)[C@H]2C1=O,n,n,n,n,n,n,x,x,x
CCOC(=O)NC(=O)CSc1nnnn1-c1ccc(C)cc1,n,n,2.0[inhibitor],n,2.0[inhibitor],n,n,n,n
C/C(=N/N=C/c1ccc(N(C)C)cc1)c1ccccc1,n,n,n,n,n,n,x,x,x
Cc1ccc(NC(=O)c2ccc(OCc3c(C)noc3C)cc2)nc1,n,n,x,n,x,x,x,x,x

# Assay outcomes deposited in PubChem by several laboratories.
